Measurements reported in PubChem BioAssay (NCATS).
Unmarked numbers belong to inactive results. Inconclusive results are not listed. Active and inactive are the calls of the source. Unless noted, calls come from the whole dose curve; as a rule, active = well fitted curve in the direction sought with a large enough effect; inconclusive = small, poorly fitted or top-dose-only effect, or another doubt; inactive = no such curve, though single readings can be large; an effect the other way counts as inactive or inconclusive.

Experiments:
[1] = target: Lysosomal acid glucosylceramidase (Homo sapiens) (UniProt P04062); experiment: Glucocerebrosidase-p2 (AID 348; in the data active = potency below about 10 µM; note: potency is the fitted concentration of half-maximal effect); conditions: purified GBA, blue fluorogenic substrate, 40 min
Sequence of Lysosomal acid glucosylceramidase (Homo sapiens) (P04062 whole entry, looked up): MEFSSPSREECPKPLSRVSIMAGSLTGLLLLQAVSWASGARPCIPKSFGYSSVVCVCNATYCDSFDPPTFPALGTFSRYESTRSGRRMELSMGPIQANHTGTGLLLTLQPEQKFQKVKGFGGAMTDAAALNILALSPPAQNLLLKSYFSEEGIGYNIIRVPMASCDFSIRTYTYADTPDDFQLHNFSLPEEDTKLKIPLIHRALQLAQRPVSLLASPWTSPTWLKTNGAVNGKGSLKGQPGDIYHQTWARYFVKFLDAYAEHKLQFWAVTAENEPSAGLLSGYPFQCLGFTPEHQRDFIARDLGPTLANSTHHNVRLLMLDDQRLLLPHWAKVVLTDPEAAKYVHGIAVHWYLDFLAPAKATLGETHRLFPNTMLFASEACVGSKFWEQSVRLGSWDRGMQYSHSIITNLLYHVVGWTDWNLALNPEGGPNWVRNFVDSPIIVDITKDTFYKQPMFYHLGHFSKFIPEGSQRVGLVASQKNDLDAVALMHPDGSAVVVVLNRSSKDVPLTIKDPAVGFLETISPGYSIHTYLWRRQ
How it was run: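 Normal human glucocerebrosidase (0.2 nM) with blue fluorogenic substrate (80 uM final) in citrate/phosphate pH 5.9 with 10mM sodium taurocholate, 0.01% tween-20; 40 min RT, NaOH/glycine stop; fluorescence Ex 365/Em 440; AC50 from a titration from 0.6 nM upwards.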

[2] = AP1 Signaling Pathway (AID 357; active = well fitted curve in either direction with a large enough effect, not every such curve was filed as active; note: % is set by controls: 0 for no effect and ±100 for the full control effect); conditions: ME-180 AP-1-bla reporter, EGF-induced, beta-lactamase ratio, 5 h; at 7.69 µM (top of the series) unless noted
How it was run: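 ME-180 cells with beta-lactamase reporter under AP-1 response element, stimulated with EC50 EGF; compounds tested in titration series, 5 h at 37 °C. CCF4 substrate added 2.5 h at room temperature; 460/530 nm emission ratio gave %activity and AC50.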

[3] = target: Cytochrome P450 1A2 (Homo sapiens) (UniProt P05177); experiment: p450-cyp1a2 (AID 410; calls by dose curve; note: potency is the fitted concentration of half-maximal effect); conditions: recombinant CYP1A2, luciferin-ME demethylation, luminescence; series mostly up to 57 µM
Sequence of Cytochrome P450 1A2 (Homo sapiens) (P05177 whole entry, looked up): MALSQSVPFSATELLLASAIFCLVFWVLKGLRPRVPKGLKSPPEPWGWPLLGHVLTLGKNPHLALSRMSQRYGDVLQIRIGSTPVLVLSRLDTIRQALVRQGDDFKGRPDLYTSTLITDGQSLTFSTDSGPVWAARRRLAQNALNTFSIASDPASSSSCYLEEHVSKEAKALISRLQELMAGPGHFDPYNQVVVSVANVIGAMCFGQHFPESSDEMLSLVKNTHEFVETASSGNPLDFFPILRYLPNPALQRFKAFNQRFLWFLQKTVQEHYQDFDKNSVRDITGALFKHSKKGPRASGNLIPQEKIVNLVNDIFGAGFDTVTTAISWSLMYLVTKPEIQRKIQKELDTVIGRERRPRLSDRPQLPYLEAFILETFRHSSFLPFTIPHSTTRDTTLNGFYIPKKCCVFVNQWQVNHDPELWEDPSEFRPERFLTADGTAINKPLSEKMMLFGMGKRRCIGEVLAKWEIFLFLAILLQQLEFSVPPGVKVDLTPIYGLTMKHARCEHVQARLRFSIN
How it was run: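 O-Demethylation of luciferin 6' methyl ether by human CYP1A2 is monitored as luciferase luminescence. Substrate sits at Km (100uM); enzyme is 20nM. Values are scaled to 57 uM furafylline as maximal inhibition.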

[4] = NFAT Signaling Pathway (AID 444; active = well fitted curve in either direction with a large enough effect, not every such curve was filed as active;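 note: carbachol stimulus at about its EC50 of 1 µM final; % is set by controls: 0 for no effect and ±100 for the full control effect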); conditions: Jurkat NFAT-bla M1, carbachol, beta-lactamase ratio, 5 h; at 7.69 µM (top of the series) unless noted
How it was run: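 Jurkat cells with NFAT-driven β-lactamase reporter and co-expressed M1 receptor, stimulated with carbachol (final 1 uM, ~EC50), compound titration, 5 h at 37 °C. CCF4 loaded 1 h at RT; 460/530 nm ratio gave %activity and AC50.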

[5] = Stat Signaling Pathway (AID 446; active = well fitted curve in either direction with a large enough effect, not every such curve was filed as active;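 note: ME-180 cervical cancer cells given 40 pM IL-6 alongside compound; SIE-controlled beta-lactamase reporter measured as 460/530 nm FRET emission ratio; % is set by controls: 0 for no effect and ±100 for the full control effect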); conditions: ME-180 SIE beta-lactamase reporter, IL-6 stimulated, 5 h; at 7.69 µM (top of the series) unless noted
How it was run: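 FRET read-out (405 nm excitation, 460/530 nm emission) of a beta-lactamase reporter under a STAT-inducible element in ME-180 cervical carcinoma cells. Cells with compound receive 40 pM IL-6 for 5 h. Values are normalised to AC90 stimulation and AC90 JAK-inhibitor controls.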

[6] = target: Glucocorticoid receptor (Homo sapiens) (UniProt P04150); experiment: GR-EFC Redistribution (AID 451; calls by dose curve; note: potency is the fitted concentration of half-maximal effect); conditions: CHO-K1 GR-EFC translocation, beta-gal luminescence, 2 h
Sequence of Glucocorticoid receptor (Homo sapiens) (P04150 whole entry, looked up, the tested form may be a part): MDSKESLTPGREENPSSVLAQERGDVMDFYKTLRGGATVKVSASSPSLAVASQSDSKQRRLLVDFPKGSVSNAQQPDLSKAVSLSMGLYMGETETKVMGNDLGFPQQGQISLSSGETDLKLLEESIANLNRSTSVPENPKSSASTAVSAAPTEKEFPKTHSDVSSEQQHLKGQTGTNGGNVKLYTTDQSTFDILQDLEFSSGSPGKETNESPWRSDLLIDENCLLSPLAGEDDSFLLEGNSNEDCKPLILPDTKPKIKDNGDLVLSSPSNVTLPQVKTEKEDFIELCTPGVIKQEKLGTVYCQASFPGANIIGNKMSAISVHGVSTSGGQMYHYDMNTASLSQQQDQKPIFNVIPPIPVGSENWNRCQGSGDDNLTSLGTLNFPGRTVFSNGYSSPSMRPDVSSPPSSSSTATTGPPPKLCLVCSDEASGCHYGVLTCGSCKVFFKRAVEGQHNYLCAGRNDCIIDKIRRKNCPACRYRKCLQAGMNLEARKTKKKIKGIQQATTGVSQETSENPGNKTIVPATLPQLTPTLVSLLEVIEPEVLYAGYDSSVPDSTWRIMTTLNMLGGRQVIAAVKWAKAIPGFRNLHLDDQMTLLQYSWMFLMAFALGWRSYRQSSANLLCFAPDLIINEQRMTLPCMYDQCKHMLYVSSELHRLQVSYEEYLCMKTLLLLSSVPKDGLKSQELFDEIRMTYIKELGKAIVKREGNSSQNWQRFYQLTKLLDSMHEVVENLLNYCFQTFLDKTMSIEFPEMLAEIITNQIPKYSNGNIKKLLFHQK
How it was run: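 CHO-K1 cells expressing nuclear EA and GR-ED fragments of b-gal; compounds titrated up to 46 uM final, 2 h at 37 C. GR nuclear translocation read as complemented b-gal luminescence after 1 h RT detection.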

[7] = target: Mitogen-activated protein kinase 10 (Mus musculus) (UniProt Q61831); experiment: JNK3 AlphaScreen Assay (AID 530; active = well fitted curve in either direction with a large enough effect, not every such curve was filed as active;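 note: kinase came from lysate of stimulated human HepG2 cells; signal reports phosphorylation of biotinylated GST-cJun 1-79 at Ser73 with 10 µM ATP; % is set by controls: 0 for no effect and ±100 for the full control effect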); conditions: JNK3 lysate, c-Jun phosphorylation; series mostly up to 57.1 µM
How it was run: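 Activity was read by AlphaScreen after JNK3-containing HepG2 lysate (cytokine pre-activated) phosphorylated biotinylated GST-cJun with 10 uM ATP at room temperature. Phospho-Ser73 cJun antibody with Protein-A acceptor beads provided detection.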

[8] = target: 3',5'-cyclic-AMP phosphodiesterase 4B (Homo sapiens) (UniProt Q07343); experiment: qHTS Assay for Inhibitors of PDE-IV (AID 607; active = well fitted activation curve with a large enough effect in the main read-out, with a control signal flat, not every such curve was filed as active; note: % of control where 0% means no effect); conditions: HEK293 ACTOne CNG channel cells, membrane potential fluorescence; series mostly up to 22.9 µM
Sequence of 3',5'-cyclic-AMP phosphodiesterase 4B (Homo sapiens) (Q07343 whole entry, looked up): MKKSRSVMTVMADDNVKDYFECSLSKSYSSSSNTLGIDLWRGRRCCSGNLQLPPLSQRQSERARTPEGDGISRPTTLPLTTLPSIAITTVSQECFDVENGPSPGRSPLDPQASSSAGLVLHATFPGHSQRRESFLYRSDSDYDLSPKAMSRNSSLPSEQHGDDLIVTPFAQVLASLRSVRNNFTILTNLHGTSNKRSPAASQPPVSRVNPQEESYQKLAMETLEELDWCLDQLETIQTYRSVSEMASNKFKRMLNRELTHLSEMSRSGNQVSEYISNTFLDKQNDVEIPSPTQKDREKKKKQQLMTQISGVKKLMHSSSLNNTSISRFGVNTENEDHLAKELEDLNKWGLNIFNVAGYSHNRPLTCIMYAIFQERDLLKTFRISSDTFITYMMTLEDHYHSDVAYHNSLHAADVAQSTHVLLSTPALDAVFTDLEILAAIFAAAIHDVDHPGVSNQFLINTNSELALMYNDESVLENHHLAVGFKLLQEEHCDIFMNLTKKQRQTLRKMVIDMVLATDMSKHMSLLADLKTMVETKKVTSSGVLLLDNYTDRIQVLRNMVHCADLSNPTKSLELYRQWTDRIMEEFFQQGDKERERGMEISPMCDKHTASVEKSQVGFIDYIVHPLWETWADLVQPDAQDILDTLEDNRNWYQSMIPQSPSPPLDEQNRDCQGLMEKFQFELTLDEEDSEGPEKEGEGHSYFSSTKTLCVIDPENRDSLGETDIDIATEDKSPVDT
How it was run: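 Cell-based read-out of cAMP via a modified cyclic nucleotide-gated channel and membrane potential dye (535/590 nm) in HEK293 cells expressing PDE4 endogenously. Compounds tested up to 22.9 uM final; 100 uM RO 20-1724 reference.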

[9] = target: Cytochrome P450 3A4 (Homo sapiens) (UniProt P08684); experiment: qHTS Assay for Activators of Cytochrome P450 3A4 (AID 885); conditions: recombinant CYP3A4, Luciferin-PPXE luminescence, 60 min; series mostly up to 57.1 µM; note: nearly all actives have a fitted effect of over 65% in size
Sequence of Cytochrome P450 3A4 (Homo sapiens) (P08684 whole entry, looked up): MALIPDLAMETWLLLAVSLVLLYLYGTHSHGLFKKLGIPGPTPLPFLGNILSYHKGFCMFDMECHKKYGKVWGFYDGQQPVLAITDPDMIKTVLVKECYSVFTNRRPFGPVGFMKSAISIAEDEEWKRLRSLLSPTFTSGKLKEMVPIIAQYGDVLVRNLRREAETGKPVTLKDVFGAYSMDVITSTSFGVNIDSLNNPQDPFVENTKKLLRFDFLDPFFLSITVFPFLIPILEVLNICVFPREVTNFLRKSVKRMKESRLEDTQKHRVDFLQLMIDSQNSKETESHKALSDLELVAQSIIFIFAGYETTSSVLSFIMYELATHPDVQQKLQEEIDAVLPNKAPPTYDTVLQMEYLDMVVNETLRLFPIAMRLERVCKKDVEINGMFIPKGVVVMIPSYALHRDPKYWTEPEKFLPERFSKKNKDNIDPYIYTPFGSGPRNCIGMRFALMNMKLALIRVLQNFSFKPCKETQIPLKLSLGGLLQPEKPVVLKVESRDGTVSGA
How it was run: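 Luminescent readout of luciferin formed from 25 uM Luciferin-PPXE (KM level) by 20 nM CYP3A4 in 200 mM KPO4, with 60 min NADPH-driven reaction at room temperature after 10 min compound exposure. Ketoconazole (57 uM) defined 100% inhibition.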

[10] = target: Dual specificity protein kinase CLK4 (Homo sapiens) (UniProt Q9HAZ1); experiment: qHTS Assay for Inhibitors of CDC-like Kinase 4 (Kinase-Glo Assay) (AID 1770); conditions: recombinant Clk4, Kinase-Glo ATP depletion luminescence; series mostly up to 66.7 µM; note: nearly all actives have a fitted effect of over 65% in size; note: potency is the fitted concentration of half-maximal effect
Sequence of Dual specificity protein kinase CLK4 (Homo sapiens) (Q9HAZ1 whole entry, looked up): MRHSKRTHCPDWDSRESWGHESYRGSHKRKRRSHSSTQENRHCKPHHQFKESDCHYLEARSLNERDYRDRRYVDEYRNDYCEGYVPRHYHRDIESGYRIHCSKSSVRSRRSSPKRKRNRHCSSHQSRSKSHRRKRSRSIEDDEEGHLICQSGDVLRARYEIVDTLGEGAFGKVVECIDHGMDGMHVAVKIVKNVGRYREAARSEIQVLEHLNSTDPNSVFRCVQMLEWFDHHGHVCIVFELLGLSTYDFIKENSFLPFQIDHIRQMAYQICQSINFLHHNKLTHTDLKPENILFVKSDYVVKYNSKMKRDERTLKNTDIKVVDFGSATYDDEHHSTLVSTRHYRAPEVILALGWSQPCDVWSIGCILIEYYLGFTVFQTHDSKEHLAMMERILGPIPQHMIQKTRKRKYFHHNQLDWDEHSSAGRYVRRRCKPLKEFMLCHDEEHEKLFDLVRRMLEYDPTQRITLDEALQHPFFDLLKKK
How it was run: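 Inhibition was judged from remaining ATP, measured by Ultra-Glo luciferase bioluminescence after Clk4 (25 nM) had acted on RS peptide at 1 uM ATP for 4.5 hours, room temperature.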

[11] = target: Dual specificity protein kinase CLK4 (Homo sapiens) (UniProt Q9HAZ1); experiment: qHTS Assay for Inhibitors of CDC-like Kinase 4 (ADP-Glo Assay) (AID 1771); conditions: recombinant CLK4, ADP-Glo luminescence; series mostly up to 80 µM; note: nearly all actives have a fitted effect of over 70% in size; note: potency is the fitted concentration of half-maximal effect
How it was run: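 Compounds are pin-transferred onto substrate mix (100 uM RS peptide, 1 uM ATP), then 25 nM Clk4 is added. After 1 hr at room temperature, ADP-Glo reagent runs 45 min, detection reagent 30 min, then luminescence is read.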

[12] = target: Dual specificity protein kinase CLK4 (Homo sapiens) (UniProt Q9HAZ1); experiment: qHTS Assay for Inhibitors of CDC-like Kinase 4 (ADP-FP Assay) (AID 1795); conditions: Transcreener ADP fluorescence polarization; series mostly up to 50 µM; note: nearly all actives have a fitted effect of over 60% in size; note: potency is the fitted concentration of half-maximal effect
How it was run: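 Inhibition of ADP formation by 6.25 nM Clk4 is measured using 1 uM ATP and 100 uM RS repeat peptide over one hour. Produced ADP displaces a fluorescent tracer from antibody, lowering polarization.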

[13] = target: Ubiquitin carboxyl-terminal hydrolase 1 (Homo sapiens) (UniProt O94782); experiment: Inhibitors of USP1/UAF1: Pilot qHTS (AID 504865); conditions: purified USP1/UAF1, Ub-rhodamine cleavage fluorescence; series mostly up to 54.9 µM;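 note: rhodamine fluorescence freed from ubiquitin-rhodamine substrate followed over time; top concentration of the series differs between compounds; % is set by controls: 0 for no effect and ±100 for the full control effect; nearly all actives have a fitted effect of over 35% in size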
Sequence of Ubiquitin carboxyl-terminal hydrolase 1 (Homo sapiens) (O94782 whole entry, looked up): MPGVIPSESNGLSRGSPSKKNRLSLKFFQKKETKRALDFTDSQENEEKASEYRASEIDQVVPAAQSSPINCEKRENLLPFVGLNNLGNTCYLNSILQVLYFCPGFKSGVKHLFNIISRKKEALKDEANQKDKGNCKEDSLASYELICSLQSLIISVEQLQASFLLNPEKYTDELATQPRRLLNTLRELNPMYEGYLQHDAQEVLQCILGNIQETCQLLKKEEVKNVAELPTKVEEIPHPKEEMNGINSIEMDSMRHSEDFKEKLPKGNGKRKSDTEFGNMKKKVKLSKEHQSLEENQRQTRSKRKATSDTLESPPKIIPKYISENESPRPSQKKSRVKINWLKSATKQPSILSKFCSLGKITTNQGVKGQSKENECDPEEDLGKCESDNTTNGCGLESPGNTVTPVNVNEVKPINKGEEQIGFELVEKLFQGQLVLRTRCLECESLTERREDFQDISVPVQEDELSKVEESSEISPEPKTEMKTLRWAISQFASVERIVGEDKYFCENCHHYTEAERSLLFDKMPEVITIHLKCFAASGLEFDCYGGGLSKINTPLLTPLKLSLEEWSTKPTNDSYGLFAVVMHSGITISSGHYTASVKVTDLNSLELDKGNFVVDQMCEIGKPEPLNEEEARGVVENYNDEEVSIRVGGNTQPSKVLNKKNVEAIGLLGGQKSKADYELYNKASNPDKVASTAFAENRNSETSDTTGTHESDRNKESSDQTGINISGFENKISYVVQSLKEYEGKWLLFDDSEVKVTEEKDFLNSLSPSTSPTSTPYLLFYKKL
How it was run: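 Kinetic fluorescence assay: 1nM USP1/UAF1, 15 min compound preincubation, then 150nM Ub-Rho; 480/540 nm.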

[14] = Primary qHTS for small molecule stabilizers of the endoplasmic reticulum resident proteome: Secreted ER Calcium Modulated Protein (SERCaMP) assay (AID 1508630); conditions: SH-SY5Y GLuc-SERCaMP (Gaussia luciferase released on ER calcium loss) secretion, thapsigargin, luminescence; series mostly up to 38.4 µM; note: % is set by controls: 0 for no effect and ±100 for the full control effect
How it was run: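 The SH-SY5Y reporter protocol was run at 3 concentrations up to 38.3 uM (primary) or 11 concentrations (follow-up): 16 h compound, 100 nM thapsigargin for 4 h, then extracellular luciferase luminescence.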

[15] = target: Glucocorticoid receptor (Homo sapiens) (UniProt P04150); experiment: GR-GFP Redistribution (AID 450;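 active = compounds whose dose series gives a full or clear partial fitted curve of increased nuclear translocation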; note: potency is the fitted concentration of half-maximal effect); conditions: U2OS GR-GFP nuclear translocation, laser cytometry, 2 h
[16] = qHTS Assay for Identification of Small Molecule Agonists for Hypoxia Response Element Signaling Pathway (AID 914; active = well fitted activation curve with a large enough effect in the signal ratio, with a control signal flat, not every such curve was filed as active; the % refers to the signal ratio; note: potency is the fitted concentration of half-maximal effect); conditions: ME-180 (cervical carcinoma) HRE-bla reporter, beta-lactamase ratio, CoCl2, 17 h; activation: active compounds read high
How it was run: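 qHTS titration; ME-180 HRE-bla cells; EC50 CoCl2 co-treatment, 17 h at 37 degrees Celsius; CCF4 dye, ex 405nm, em 460nm and 530nm; %Activity from ratio; AC50.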

[17] = target: Cytochrome P450 3A4 (Homo sapiens) (UniProt P08684); experiment: qHTS Assay for Inhibitors and Substrates of Cytochrome P450 3A4 (AID 884); conditions: recombinant CYP3A4, Luciferin-PPXE luminescence; series mostly up to 57.1 µM; note: potency is the fitted concentration of half-maximal effect; nearly all actives have a fitted effect of over 50% in size
How it was run: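 Luminescent readout of luciferin produced by CYP3A4 (20 nM) dealkylation of Luciferin-PPXE, 25 uM (its KM). NADPH-driven reaction ran 60 min at RT after 10 min compound preincubation; data scaled to 57 uM ketoconazole as 100% inhibition.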

[18] = target: Cytochrome P450 2C19 (Homo sapiens) (UniProt P33261); experiment: qHTS Assay for Inhibitors and Substrates of Cytochrome P450 2C19 (AID 899); conditions: recombinant CYP2C19, luciferin-H EGE luminescence; series mostly up to 57.1 µM; note: potency is the fitted concentration of half-maximal effect; nearly all actives have a fitted effect of over 60% in size
Sequence of Cytochrome P450 2C19 (Homo sapiens) (P33261 whole entry, looked up): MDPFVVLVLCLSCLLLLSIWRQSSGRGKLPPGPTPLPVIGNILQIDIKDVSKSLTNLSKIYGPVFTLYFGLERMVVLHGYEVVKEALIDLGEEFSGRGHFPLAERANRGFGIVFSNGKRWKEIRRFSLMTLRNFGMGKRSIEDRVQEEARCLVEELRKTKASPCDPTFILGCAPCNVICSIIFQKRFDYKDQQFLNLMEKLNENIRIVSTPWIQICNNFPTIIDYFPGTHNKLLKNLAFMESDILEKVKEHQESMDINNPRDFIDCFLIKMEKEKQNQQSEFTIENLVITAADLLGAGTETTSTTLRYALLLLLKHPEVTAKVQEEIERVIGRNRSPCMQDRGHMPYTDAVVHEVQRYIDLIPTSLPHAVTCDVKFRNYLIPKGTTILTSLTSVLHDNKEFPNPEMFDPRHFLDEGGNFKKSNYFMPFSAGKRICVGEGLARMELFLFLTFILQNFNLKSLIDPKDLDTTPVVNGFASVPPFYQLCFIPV
How it was run: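 5 nM human CYP2C19 with 10uM Luciferin-H EGE (at KM) in 50mM KPO4, compound preincubated 10 min at 37C, then NADPH regeneration for 60 min at 37C. Luciferin read by luminescence after detection reagent; normalized to 57uM ketoconazole as full inhibition.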

Row | SMILES | Potency [1] | activity change, negative = inhibition [2] | Potency [3] | activity change, negative = inhibition [4] | activity, negative = inhibition [5] | Potency [6] | Potency [7] | Potency [8] | Potency [9] | Potency [10] | Potency [11] | Potency [12] | Potency [13] | outcome [14] | Potency [15] | Potency [16] | Potency [17] | Potency [18]
1 | COc1ccc(-n2c(=O)c(-c3cccc(F)c3)nc3cncnc32)cc1 | > 11.4 µM | -4.56% | 3.98 µM (active) | 7.82% | -17.1% | > 46 µM | inactive | inactive | inactive | inactive | inactive | inactive | inactive | inactive |  |  |  | 
2 | CCNc1ncc2nc(-c3cn(C)c4ccccc34)c(=O)n(Cc3ccc(F)cc3)c2n1 | > 11.4 µM | -5.76% | 15.8 µM (active) | 2.58% |  | > 46 µM | inactive | inactive | inactive | inactive | inactive | inactive | inactive | inactive | > 9.22 µM | 2.51 µM (active) |  | 
3 | CCNc1ncc2nc(-c3ccc(F)cc3)c(=O)n(C[C@H]3CCCO3)c2n1 | > 11.4 µM | -0.226% | 1.26 µM (active) | 12.6% |  | > 46 µM | inactive |  |  | inactive | inactive | inactive | inactive | inactive | > 9.22 µM |  |  | 
4 | COc1ccc(CNc2nc(-c3cccc(C#N)c3)nc3ccccc23)c(OC)c1 | > 11.4 µM | -19.2% | 2.51 µM (active) |  | -10.1% | > 46 µM | inactive |  | inactive | inactive | inactive | inactive | inactive | inactive | > 46 µM |  | 2.51 µM (active) | 
5 | O=c1c(-c2ccccc2)nc2cnc(N3CCOCC3)nc2n1C[C@H]1CCCO1 | > 11.4 µM | 17% | 3.16 µM (active) |  | 20.8% | > 46 µM | inactive | inactive | inactive | inactive | inactive | inactive | inactive | inactive | > 9.22 µM |  |  | 
6 | COc1ccccc1CNc1ccnc(-c2cccc(C#N)c2)n1 | > 11.4 µM | -13.8% | 0.794 µM (active) | 8.07% | -11.8% | > 46 µM | inactive | inactive | inactive | 7.94 µM (active) | 7.94 µM (active) | 3.16 µM (active) |  | inactive | > 46 µM |  | 3.98 µM (active) | 3.98 µM (active)
